Measurements reported in PubChem BioAssay.
Active and inactive are the calls of the source.

Key:
[1] = E. coli DRC41 culture turbidity changes, primary screen, E. coli filamentation inducer project, strain DRC41, OD650, 48 h (AID 1152);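 further: E. coli MC1000 strain DRC41 lacking acrAB efflux pump and sulA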; settings: E. coli DRC41 (acrAB sulA), higher = more signal, called active from +8 up or from −8 down
[2] = small-molecule binders of probe aLefty1, primary screen, biochemical, small-molecule microarray, 635/667 nm fluorescence (AID 1153); settings: higher = more signal;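 further: score merges spot fluorescence with signal-to-noise ratio from the scanned slide images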
[3] = PSAC antagonists in infected red cells, primary screen, cell-based, P. falciparum Indochina, OD700, 1 h (AID 1154); settings: P. falciparum Indochina infected RBC osmotic lysis, higher = more signal, called active from +8 up or from −8 down
[4] = PSAC antagonists in infected red cells, primary screen, cell-based, P. falciparum Indochina, OD700, 2 h (AID 1155);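 further: lysis reports solute entry through the parasite surface anion channel PSAC; channel blockers reduce lysis of infected cells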; settings: P. falciparum Indochina infected erythrocytes, osmotic lysis OD700; higher = more signal, called active from +8 up or from −8 down
[5] = osmotic lysis modulators in infected erythrocytes, primary screen, PSAC antagonist project, cell-based, P. falciparum Indochina, OD700, 3 h (AID 1156); settings: higher = more signal, called active from +8 up or from −8 down
[6] = PSAC antagonists in infected red cells, primary screen, cell-based, P. falciparum Indochina, OD700, 18 h (AID 1157); settings: P. falciparum Indochina infected erythrocytes, osmotic lysis OD700, 18 h; higher = more signal, called active from +8 up or from −8 down
[7] = modulators of S6 phosphorylation in cells, primary screen, cell-based, A549, cytoblot, luminescence, serum-stimulated (AID 1158); settings: A549 phospho-S6 cytoblot, 5 h, higher = more signal;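 further: serum-stimulated A549 lung adenocarcinoma cells; signal is phosphorylated S6 detected by cytoblot immunostaining with HRP secondary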
[8] = molecular target: NADPH oxidase 2 (Homo sapiens) (UniProt P04839); assay: NOX2-dependent H2O2 signal modulators, primary screen, NOX inhibitor project, cell-based, HEK293-NOX2, PMA-stimulated, Amplex Red fluorescence (AID 1159); settings: 45 min, higher = more signal, called active from +8 up or from −8 down; further: test concentration not given here
Sequence of NADPH oxidase 2 (Homo sapiens) (P04839 whole entry, looked up): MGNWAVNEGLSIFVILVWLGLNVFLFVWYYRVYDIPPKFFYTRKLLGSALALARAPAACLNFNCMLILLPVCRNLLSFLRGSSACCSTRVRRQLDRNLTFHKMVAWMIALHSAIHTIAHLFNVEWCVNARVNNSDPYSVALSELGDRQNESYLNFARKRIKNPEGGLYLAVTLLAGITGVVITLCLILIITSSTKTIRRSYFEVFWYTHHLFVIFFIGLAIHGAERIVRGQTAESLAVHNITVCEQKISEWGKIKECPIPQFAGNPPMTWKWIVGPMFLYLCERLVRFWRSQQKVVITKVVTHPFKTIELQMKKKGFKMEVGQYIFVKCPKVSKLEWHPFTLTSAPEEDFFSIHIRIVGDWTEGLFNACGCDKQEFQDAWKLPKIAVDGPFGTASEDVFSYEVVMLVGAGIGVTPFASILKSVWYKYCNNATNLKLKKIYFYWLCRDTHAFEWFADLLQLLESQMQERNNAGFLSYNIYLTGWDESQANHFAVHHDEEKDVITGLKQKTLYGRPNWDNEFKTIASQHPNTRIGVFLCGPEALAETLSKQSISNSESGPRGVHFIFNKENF

[9] = molecular target: NADPH oxidase 4 (Homo sapiens) (UniProt Q9NPH5); assay: NOX4-dependent H2O2 signal modulators, primary screen, NOX inhibitor project, cell-based, HEK293-NOX4, tetracycline-induced, Amplex Red fluorescence (AID 1160); settings: 45 min, higher = more signal, called active from +8 up or from −8 down
Sequence of NADPH oxidase 4 (Homo sapiens) (Q9NPH5 whole entry, looked up): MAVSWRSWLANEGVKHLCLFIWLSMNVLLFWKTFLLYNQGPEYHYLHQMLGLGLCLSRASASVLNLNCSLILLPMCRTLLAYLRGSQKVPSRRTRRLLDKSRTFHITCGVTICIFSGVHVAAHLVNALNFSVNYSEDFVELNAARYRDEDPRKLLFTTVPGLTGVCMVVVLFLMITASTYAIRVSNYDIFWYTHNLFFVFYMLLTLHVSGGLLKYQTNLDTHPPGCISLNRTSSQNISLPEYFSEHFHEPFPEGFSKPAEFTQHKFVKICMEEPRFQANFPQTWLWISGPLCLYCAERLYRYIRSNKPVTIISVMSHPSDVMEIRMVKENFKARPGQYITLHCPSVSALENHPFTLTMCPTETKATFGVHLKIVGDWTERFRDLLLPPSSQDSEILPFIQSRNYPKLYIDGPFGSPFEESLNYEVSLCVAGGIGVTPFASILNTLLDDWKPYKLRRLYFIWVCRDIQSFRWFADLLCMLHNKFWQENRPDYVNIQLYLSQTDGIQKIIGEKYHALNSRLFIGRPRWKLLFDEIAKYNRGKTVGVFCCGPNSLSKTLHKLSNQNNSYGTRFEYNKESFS

[10] = molecular target: NADPH oxidase 5 (Homo sapiens) (UniProt Q96PH1); assay: NOX5-dependent H2O2 signal modulators, primary screen, NOX inhibitor project, cell-based, HEK293-NOX5, Amplex Red fluorescence (AID 1161); settings: HEK293-NOX5, ionomycin, 45 min, higher = more signal
Sequence of NADPH oxidase 5 (Homo sapiens) (Q96PH1 whole entry, looked up): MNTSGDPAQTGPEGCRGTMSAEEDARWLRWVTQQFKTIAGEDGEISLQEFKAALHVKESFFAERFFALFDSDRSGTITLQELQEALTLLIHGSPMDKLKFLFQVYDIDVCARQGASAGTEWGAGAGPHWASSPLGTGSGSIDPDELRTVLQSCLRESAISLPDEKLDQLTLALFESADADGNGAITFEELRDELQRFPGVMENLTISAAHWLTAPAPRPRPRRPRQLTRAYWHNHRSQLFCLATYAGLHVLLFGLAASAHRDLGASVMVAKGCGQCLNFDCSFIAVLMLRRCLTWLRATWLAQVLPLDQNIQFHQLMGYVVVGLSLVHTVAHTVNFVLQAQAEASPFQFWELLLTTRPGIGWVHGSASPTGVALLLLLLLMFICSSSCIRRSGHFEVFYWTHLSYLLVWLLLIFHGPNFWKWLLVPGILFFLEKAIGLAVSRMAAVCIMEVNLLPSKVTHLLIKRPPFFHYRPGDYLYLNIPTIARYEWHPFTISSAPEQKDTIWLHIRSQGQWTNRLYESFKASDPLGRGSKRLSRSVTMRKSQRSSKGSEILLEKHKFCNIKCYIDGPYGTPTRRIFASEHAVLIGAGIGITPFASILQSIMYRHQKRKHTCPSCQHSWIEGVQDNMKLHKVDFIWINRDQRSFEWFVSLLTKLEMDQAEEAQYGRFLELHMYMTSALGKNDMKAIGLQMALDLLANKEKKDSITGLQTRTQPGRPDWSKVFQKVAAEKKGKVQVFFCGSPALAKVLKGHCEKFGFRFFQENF

SMILES | z-score [1] | composite z-score [2] | z-score [3] | z-score [4] | z-score [5] | z-score [6] | z-score [7] | z-score [8] | z-score [9] | z-score [10]
C=CCOC(=O)[C@H]1[C@@H]2C(=O)O[C@@H](c3ccccc3)[C@@H](c3ccccc3)N2[C@@H](c2ccc(OCCOC(=O)[C@@H]3C[C@@H]4C(=O)N5CCC[C@H]5C(=O)N4[C@@H]3c3ccc(O)cc3)cc2)[C@]12C(=O)Nc1ccccc12 | 0.891 (inactive) | 0.137 | 2.72 (inactive) | 1.04 (inactive) | 2.96 (inactive) | 0.668 (inactive) | 0.193 | 1.64 (inactive) | 1.21 (inactive) | 1.57
CN1CCC(CCCO)=CC1c1ccc(CN2CCCC2)cc1 (stereo not given) | 0.112 (inactive) | 0.663 | -0.274 (inactive) | -0.201 (inactive) | -0.0797 (inactive) | -0.111 (inactive) | -0.494 | -3.22 (inactive) | -0.765 (inactive) | -0.482
COCCOC(=O)N1C(=O)[C@@]2(c3cc(C#CCCO)ccc31)[C@H](C(=O)NC[C@H](O)c1ccccc1)[C@H]1C(=O)O[C@H](c3ccccc3)[C@H](c3ccccc3)N1[C@@H]2c1ccc(O)cc1 | 1.53 (inactive) | 0.0509 | 1.35 (inactive) | 0.706 (inactive) | -0.365 (inactive) | 0.435 (inactive) | 0.391 | 0.745 (inactive) | 0.698 (inactive) | 1.21
CC(C)C[C@@H]1NC(=O)[C@@H]2C[C@H](C(=O)NCCCCCC[N+](C)(C)C)[C@H](c3ccc(O)cc3)N2C1=O | 0.55 (inactive) | 0.127 | 3.47 (inactive) | 0.637 (inactive) | -1.96 (inactive) | 0.227 (inactive) | -0.274 | 0.994 (inactive) | 0.763 (inactive) | 0.75
COC(=O)[C@@]1(Cc2ccccc2N=[N+]=[N-])COC(c2ccc(OCCCO)cc2)=N1 | -1.01 (inactive) | 0.933 | 24.3 (active) | 8.54 (active) | 3.35 (inactive) | 1.03 (inactive) | -0.317 | -1.38 (inactive) | -0.156 (inactive) | -1.63
C=CCC(OC(C)=O)[C@@H]1[C@@H](N(Cc2ccc(-c3ccccc3)cc2)C(=O)Cc2ccc(OC)cc2)c2cc(OCCCO)ccc2N1C(=O)c1ccc2ccccc2n1 (stereo not given in full) | 0.165 (inactive) | 0.167 | 2.27 (inactive) | 0.925 (inactive) | -0.165 (inactive) | 1.02 (inactive) | 0.751 | -2.73 (inactive) | 1.41 (inactive) | 2.5
[N-]=[N+]=NCc1ccccc1[C@@H]1OC(c2ccc(OCCCO)cc2)=N[C@]1(Cc1ccccc1)C(=O)N1CCCCC1 | 1.22 (inactive) | 0.33 | 21.5 (active) | 4.66 (inactive) | 1.78 (inactive) | 1.3 (inactive) | -0.205 | -0.84 (inactive) | 0.453 (inactive) | -1.26
C=CC[C@@]1(C(=O)O)N=C(c2ccc(OCCCO)cc2)O[C@@H]1c1ccccc1N=[N+]=[N-] | 0.232 (inactive) | 0.546 | 33.9 (active) | 32.2 (active) | 2.2 (inactive) | 8.02 (active) | -0.567 | -0.973 (inactive) | 1.14 (inactive) | 0.518
CC(C)(C)N1CC=CC23O[C@@H]4C=CCOC(=O)[C@@H]4[C@H]2C(=O)N(CCCCCO)[C@@H]3C1=O (stereo not given in full) | -0.197 (inactive) | -0.0094 | 0.987 (inactive) | 0.624 (inactive) | 1.47 (inactive) | 0.453 (inactive) | -0.301 | 1.27 (inactive) | 0.436 (inactive) | 1.52
COC(=O)[C@@]1(Cc2ccc(OC)cc2)[C@H]2c3cc(C(=O)N4CCCC4)n(CCc4c[nH]c5cc(F)ccc45)c3C[C@H]2CN1C(=O)c1ccccc1 | -0.429 (inactive) | 1.27 | 3.07 (inactive) | 0.676 (inactive) | 0.745 (inactive) | 1.06 (inactive) | -0.174 | 0.438 (inactive) | 0.0193 (inactive) | -0.293
COCCOC(=O)N1C(=O)[C@@]2(c3cc(C#CCC(C(=O)OC)C(=O)OC)ccc31)[C@H](c1ccccc1OCCO)N1[C@H](c3ccccc3)[C@H](c3ccccc3)OC(=O)[C@H]1[C@@H]2C(=O)N1CCc2cc(OC)c(OC)cc2C1 | 2.09 (inactive) | 0.438 | 1.87 (inactive) | -0.226 (inactive) | -0.23 (inactive) | -0.466 (inactive) | 0.61 | 1.26 (inactive) | 1.56 (inactive) | 0.631
C=CC[C@]1(C(=O)N2CCOCC2)N=C(c2ccc(OCCCO)cc2)O[C@H]1c1ccccc1 | 0.104 (inactive) | 0.302 | 11.3 (active) | 1.09 (inactive) | 0.492 (inactive) | 0.471 (inactive) | -0.0044 | -1.59 (inactive) | 0.486 (inactive) | -0.921
COC(=O)[C@]1(Cc2ccccc2N=[N+]=[N-])N=C(c2ccc(OCCCO)cc2)O[C@@H]1c1ccccc1N=[N+]=[N-] | -1.19 (inactive) | -0.236 | 29.5 (active) | 27.4 (active) | -0.495 (inactive) | 6.35 (inactive) | 0.0559 | -0.877 (inactive) | 0.755 (inactive) | 0.677
O=C1C2C=CC(C(O)c3cccs3)N(Nc3ccccc3F)C2C(=O)N1c1ccccc1 (stereo not given) | 0.386 (inactive) | 0.248 | 1.35 (inactive) | -0.506 (inactive) | -1.27 (inactive) | -1.23 (inactive) | 0.224 | -0.932 (inactive) | -3.7 (inactive) | -1.78
C=CCNC(=O)[C@H]1[C@@H]2C(=O)O[C@@H](c3ccccc3)[C@@H](c3ccccc3)N2[C@@H](c2ccc(O)cc2)[C@]12C(=O)N(C(=O)OCCOC)c1ccc(C#CCCO)cc12 | 1.23 (inactive) | 0.0341 | 1.89 (inactive) | 0.658 (inactive) | 0.958 (inactive) | 0.418 (inactive) | 0.102 | 0.74 (inactive) | 0.261 (inactive) | 0.533
CCOC(=O)C1=CCC(c2ccc([N+](=O)[O-])cc2)N(S(=O)(=O)c2ccc(C)cc2)C1 (stereo not given) | -0.65 (inactive) | 0.0839 | 5.2 (inactive) | 1.91 (inactive) | -0.364 (inactive) | 0.781 (inactive) | -0.864 | 1.07 (inactive) | 0.135 (inactive) | 0.739
CCOC(=O)C1=CCC(C(C)(C)C)N(S(=O)(=O)c2ccc(C)cc2)C1 (stereo not given) | -1.32 (inactive) | 0.0494 | 1.53 (inactive) | 0.768 (inactive) | 0.281 (inactive) | 0.289 (inactive) | -0.693 | -0.124 (inactive) | -1.21 (inactive) | 0.194
COc1ccc(C(O)C2C=CC3C(=O)NC(=O)C3N2Nc2ccccn2)cc1OCc1ccccc1 (stereo not given) | -0.325 (inactive) | -0.106 | 1.68 (inactive) | 0.396 (inactive) | 0.479 (inactive) | 1.04 (inactive) | -0.432 | -1.49 (inactive) | -3.05 (inactive) | -2.03
C=CCNC(=O)[C@@H]1[C@H]2C(=O)O[C@H](c3ccccc3)[C@H](c3ccccc3)N2[C@H](c2ccc(O)cc2)[C@@]12C(=O)N(C(=O)OCCOC)c1ccccc12 | 0.808 (inactive) | 0.149 | 1.35 (inactive) | -0.27 (inactive) | 0.123 (inactive) | -1.08 (inactive) | 1.64 | 0.818 (inactive) | -0.913 (inactive) | -2.08
O=C1N(CCS(=O)(=O)c2ccccc2)c2ccccc2C[C@@]12COC(c1ccc(OCCCO)cc1)=N2 | -2.43 (inactive) | 0.0804 | 23.6 (active) | 8.71 (active) | 2.58 (inactive) | 0.764 (inactive) | -0.616 | 0.759 (inactive) | 1.04 (inactive) | -0.312
O=C1N(CCS(=O)(=O)c2ccccc2)Cc2ccccc2C[C@]12N=C(c1ccc(OCCCO)cc1)O[C@@H]2c1ccccc1 | 0.697 (inactive) | 1.66 | 22.2 (active) | 8.54 (active) | 0.443 (inactive) | 0.427 (inactive) | 2.67 | -0.282 (inactive) | 1 (inactive) | -0.517
O=C(CS)NCCCCCCNC(=O)[C@H]1C[C@H]2C(=O)N3CCC[C@H]3C(=O)N2[C@H]1c1cccc(OCCO)c1 | -1.17 (inactive) | 0.105 | 5.08 (inactive) | 0.331 (inactive) | -0.645 (inactive) | 0.253 (inactive) | 0.598 | 1.25 (inactive) | 0.799 (inactive) | 0.0469
